Screening data: PubChem BioAssay, National Center for Advancing Translational Sciences (NCATS)
Lamin A splicing = LMNA splicing modulation | HeLa LMNA splicing GFP/RFP minigene ratio, 48 h | Potency, µM (series often up to 46.1 µM), for inactives: top-dose ratio change, negative = inhibition, usual class: inhibitors | actives 0.01% (n = 200,000) | AID 1487; active = well fitted inhibition curve with a large enough effect in the signal ratio, with a control signal flat, not every such curve was filed as active; inconclusive = small, poorly fitted or top-dose-only effect, or effect the other way, or a change in a side signal; the % refers to the signal ratio; note: % is set by controls: 0 for no effect and ±100 for the full control effect
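S3 HeLa stable clones carrying a lamin A-EGFP splicing minigene plus DsRed2 were seeded at 600 cells/well in Opti-MEM with 2% FBS, pin-dosed and incubated 48 h at 37°C. Acumen cytometry (488 nm) gave the GFP/RFP total-intensity ratio.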
HTT ATP protect = Huntington cell model cytoprotection by ATP luminescence; PC12 HTT-Q103 induced, cytoprotection, ATP luminescence, 40 h; Potency, µM (titrated, usually from 56.4 µM), for the others: cytoprotection (ATP increase), hits mostly activators; actives 0.14% (n = 230,000); AID 1471; note: % of control where 0% means no effect; nearly all actives have a fitted effect of over 45% in size
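PC12 cells with ecdysone-inducible HTT exon 1 Q103-GFP, induced with 100 nM tebufenozide and co-treated with library compounds in a dose series (1536-well, 1500 cells/well). Cytoprotection read as ATP content by ATPlite luminescence.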
HTT aggregate = reduces HttQ103-GFP aggregates in PC12 cells; PC12 HttQ103-GFP aggregates, Acumen cytometry, 40 h; Potency, µM (doses to about 46.1 µM), for the others: top-dose activity change, negative = inhibition, most hits filed as inhibitors; actives 1.1% (n = 220,000); AID 1688; note: % is set by controls: 0 for no effect and ±100 for the full control effect; nearly all actives have a fitted effect of over 60% in size
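Steps: seed 1500 PC12 HTTQ103-GFP cells/well; add tebufenozide, 100 nM final; add compound titration; add ATPLite reagent; quantify GFP aggregates by laser scanning cytometry.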
ALDH1A1 block = ALDH1A1 (human) enzyme inhibition. Potency, µM (series often up to 75.3 µM), for inactives: top-dose activity, negative = inhibition, usual class: inhibitors. actives 7.3% (n = 220,000). AID 1030. P00352. Purified ALDH1A1, NADH fluorescence, propionaldehyde substrate; active = well fitted inhibition curve with a large enough effect, not every such curve was filed as active; inconclusive = small, poorly fitted or top-dose-only effect, or another doubt; inactive = no such curve, though single readings can be large or run the other way;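 note: plate controls were no enzyme wells and a reference inhibitor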
HPGD block = blocks human HPGD enzyme activity; P15428; purified HPGD, NADH fluorescence kinetic, PGE2 substrate; Potency, µM, for inactives: at the top dose activity change, negative = inhibition, actives largely listed as inhibitors; actives 4.3% (n = 150,000); active = well fitted inhibition curve with a large enough effect, not every such curve was filed as active; inconclusive = small, poorly fitted or top-dose-only effect, or another doubt; inactive = no such curve, though single readings can be large or run the other way; note: % is set by controls: 0 for no effect and ±100 for the full control effect
Target sequence (P15428 whole entry, looked up): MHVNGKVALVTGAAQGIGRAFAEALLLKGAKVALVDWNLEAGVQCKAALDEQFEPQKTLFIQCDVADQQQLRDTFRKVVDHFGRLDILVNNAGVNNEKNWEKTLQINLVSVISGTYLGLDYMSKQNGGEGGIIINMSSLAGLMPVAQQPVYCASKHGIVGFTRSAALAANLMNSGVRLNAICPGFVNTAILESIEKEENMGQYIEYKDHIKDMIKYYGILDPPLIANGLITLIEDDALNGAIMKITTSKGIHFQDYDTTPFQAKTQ
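20 nM HPGD preincubated 15 min at room temperature with compound in 50 mM Tris-HCl pH 8, 0.01% Tween 20. Started with 1 mM NAD+ and 30 uM prostaglandin E2; NADH fluorescence (360/450 nm) read 5 times over 30-s intervals, last minus first.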
* marks the source's active call; other numbers are inactive results; ? = inconclusive; . = no result shown; [ ] = another dose, or the depositor's remark. Sampled rows, rich in hits. Any-hit rate of the full collection: about 8.8%. Unless noted, calls come from the whole dose curve; as a rule, active = well fitted curve in the direction sought with a large enough effect; inconclusive = small, poorly fitted or top-dose-only effect, or another doubt; inactive = no such curve, though single readings can be large; an effect the other way counts as inactive or inconclusive. Potency is the fitted concentration of half-maximal effect.

SMILES	Lamin A splicing	HTT ATP protect	HTT aggregate	ALDH1A1 block	HPGD block
Cc1ccc(C)c(S(=O)(=O)c2cn(Cc3ccccc3)c3cc(N4CCCC4)c(F)cc3c2=O)c1	-7%[46 µM]	.	.	.	.
COc1cccc(C(C(=O)NC2CCCC2)N(CC2CCCO2)C(=O)Cc2cccs2)c1 (configuration not stated)	-18%[46 µM]	11%[10 µM]	0%[9.22 µM]	11%	.
Nc1cccc(Oc2ccc3c(c2)C(=O)N(CC2CCCO2)C3=O)c1 (configuration not stated)	.	-5%[10 µM]	-8%[9.22 µM]	8.9µM*	.
CC1(C)CC(=O)C(C=NCCN2CCN(C3CC(=O)N(c4ccc(Br)cc4)C3=O)CC2)=C(O)C1 (configuration not stated)	20%[46 µM]	27%[10 µM]	10%[9.22 µM]	28µM*	.
Cc1ccc(NC(=O)NCc2c(C)nn(C)c2C)cc1Cl	-4%[46 µM]	-58%	25%	-3%	.
COC(=O)C1=C(C)OC(N)=C(C#N)C1c1cc(C)sc1C (configuration not stated)	5%	18%	13%[9.22 µM]	?	28µM*
CN(C1CCS(=O)(=O)C1)S(=O)(=O)c1ccccc1 (configuration not stated)	.	-10%[10 µM]	-21%[9.22 µM]	-5%	.
Cc1ccc(C)c([C@@H]2NC(=O)c3ccccc3N2)c1	.	-34%[10 µM]	.	?	?
COc1ccc(Oc2nc3c(c(=O)n(C)c(=O)n3C)n2Cc2ccc(Cl)cc2Cl)cc1	2%[46 µM]	.	.	.	.
Cc1ccc(Cl)cc1	.	9%	.	10%	-4%
Cc1ccc(NC(=O)CCCc2ccccc2)nc1	?	-37%	-11%	-6%	.
Cc1ccc(NC(=O)C2CCN(S(=O)(=O)c3ccc4[nH]c(=O)ccc4c3)CC2)cc1C	-7%[46 µM]	.	.	.	.
Cc1c(Cl)cccc1NC(=S)N(CCN(C)C)C(C)c1ccco1 (configuration not stated)	.	12%[10 µM]	8%[9.22 µM]	.	.
CCc1cc(SC#N)cc(CC)c1NC(=O)CCl	?	.	9%	14µM*	?
CCCCCCCn1ccc(=N)cc1	?	-54%	1.1µM*	1%	-3%
CC(C)(C)c1ccc(S(=O)(=O)NCc2ccc(C(=O)N3CCOCC3)cc2)cc1	5%	8%[10 µM]	7%	11µM*	-11%
Cc1ccc(C(=O)C(C)OC(=O)c2n[nH]c(=O)c3ccccc23)cc1 (configuration not stated)	4%	5%	14%	16%	14µM*
O=C(NCc1ccc(Cl)cc1)c1cnc(N2CCOCC2)c2ccccc12	5%[46 µM]	.	.	.	.
CCCCC1OC23CCCCC2C(C#N)(C(=N)O3)C1(C#N)C#N (configuration not stated)	-1%	5%	18%	?	?
Cc1ccc(Cn2ccn(Cc3ccccc3F)c(=O)c2=O)cc1	1%[46 µM]	.	.	.	.
C=CCn1c(N)cc(=O)nc1SCC(=O)N(c1ccccc1)c1ccccc1	.	-17%	6%	22µM*	.
CCn1c(SCC(=O)Nc2sc3c(c2C#N)CCCC3)nnc1-c1ccncc1	-16%	34%[10 µM]	12%	18µM*	-9%
Cc1ccccc1C1C(C#N)=C2N=C(N)c3c(sc4c3CCCCC4)N2C2=C1C(=O)CCC2 (configuration not stated)	?	-29%	28%	2.2µM*	-11%
CC(C)C1Cc2c(C#N)c(N)sc(=S)c2CO1 (configuration not stated)	20%	15%	3%[9.22 µM]	?	-10%
CCCOc1ccc(CCCN=C(N)N)cc1Cl	.	-2%[10 µM]	-5%[9.22 µM]	.	.
SMILES	Lamin A splicing	HTT ATP protect	HTT aggregate	ALDH1A1 block	HPGD block
C/C(=C1/C(=O)N(c2ccc([N+](=O)[O-])cc2)N=C1c1ccccc1)N(C)C	?	-38%	13µM*	-8%	-1%
CC1Cc2ccccc2N1C(=O)COC(=O)CNC(=O)c1ccc(Br)o1 (configuration not stated)	-9%	15%	6%	28µM*	-12%
CC(C)c1ccc(NC(=O)C2CC(=O)N=C(N)S2)cc1 (configuration not stated)	10%	-6%	3%	18µM*	-1%
S=c1[nH]cc(-c2ccc(Cl)cc2)n1Cc1ccccc1	.	-1%[10 µM]	-7%[9.22 µM]	?	.
O=C(CON=C1c2ccccc2-c2ccccc21)NC12CC3CC(CC(C3)C1)C2	?	-6%[10 µM]	11µM*	?	?
O=c1c(-c2ccc(Cl)cc2)nc2cnc(Oc3ccccc3)nc2n1C1CC1	.	20%	.	?	-11%
CCC(O)CNC(=O)NC(=C(Cl)Cl)c1ccc(C)c(F)c1 (configuration not stated)	?	36%[1.9 µM]	?	3.5µM*	-14%
COc1ccc(S(=O)(=O)NCCSc2ccc(C)cc2)cc1OC	?	13%	?	5µM*	-23%
Oc1c(C(c2ccccc2F)N2CCCCC2)sc2nc(-c3ccco3)nn12 (configuration not stated)	-11%[46 µM]	.	.	.	.
C/C(=N\NC(=O)C1(C)CC1(Br)Br)c1ccc(NC(=O)c2ccc(C)o2)cc1 (configuration not stated)	-18%	17%[10 µM]	-15%	-3%	18µM*
CO[C@]1(NC(=O)C(C(=O)O)c2ccc(O)cc2)C(=O)N2C(C(=O)O)=C(CSc3nnnn3C)COC21 (some centres not stated)	.	-28%	.	-3%	-2%
C=CCN1C(=O)C(CC(=O)O)SC1=Nc1cccc([N+](=O)[O-])c1 (configuration not stated)	-15%[46 µM]	1%	5%	14µM*	.
Fc1ccc(CSc2nc3ncc(Br)cc3[nH]2)cc1	1%	13%	5%	7%	0.63µM*
CCOc1ccc(NC(=O)CN2C(=O)C3CC=CCC3C2=O)cc1 (configuration not stated)	7%	-6%	15%	5%	-10%
COc1ccc(NC(=O)Cn2c(=O)oc3cc(S(=O)(=O)N4CCCCC4C)ccc32)cc1 (configuration not stated)	21%[46 µM]	.	.	.	.
COc1ccccc1Cc1nc2ccccc2n1S(=O)(=O)c1ccc(Cl)cc1	-10%	8%[10 µM]	-8%	4%	-12%
COc1ccc(-n2c(C)nc3cc(C(=O)NCCN4CCOCC4)ccc32)cc1	9%	6%[10 µM]	-6%	8%	-5%
